Several values for one entry are separate records, joined by “and”; a condition that tells them apart may be missing. Equal values may be shown once. The whole screen tested about 5,500 compounds, of which about 2,000 (36%) were called active. Roughly 18% stayed inconclusive and do not appear here. Cut-off read from the data, not from the text of the source: active = normalized growth mostly below about 0.91 (no sharp cut-off); inconclusive = no clear call, values can overlap the other calls; inactive = mostly above about 0.92. Some of the results follow.
Assay: chemical genetic growth profiling, strain panel (AID 1159580);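 note: tested at 20 µM; growth read once vehicle control cultures reached saturation at 30 °C; 1 = growth at the plate median or of vehicle wells; lower values mean less growth of the strain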
Settings: S. cerevisiae deletion strains, growth OD

Measured: normalized growth

CC(=O)OCC(=O)[C@H]1CCC2C3CCC4=CC(=O)CC[C@]4(C)C3CC[C@@]21C (stereo partly drawn)
0.752 (active) and 0.988 (inactive): locus YJL095W, strain BCK1, stronger effect = lower value
inactive: locus YAL021C, strain ccr4, stronger effect = lower value 0.94 | locus YAL026C, strain drs2, stronger effect = lower value 0.978 | locus YAL030W, strain snc1, stronger effect = lower value 0.979 | locus YBL061C, strain skt5, stronger effect = lower value 0.967 | locus YBR009C, strain hhf1, stronger effect = lower value 0.986 | locus YBR021W, strain FUR4, stronger effect = lower value 0.898 | locus YBR023C, strain chs3, stronger effect = lower value 0.94 | locus YBR171W, strain sec66, stronger effect = lower value 0.927 | locus YBR229C, strain ROT2, stronger effect = lower value 0.969 | locus YBR231C, strain swc5, stronger effect = lower value 1 | locus YBR279W, strain paf1, stronger effect = lower value 0.976 | locus YCL011C, strain gbp2, stronger effect = lower value 0.969 | locus YCL016C, strain dcc1, stronger effect = lower value 0.961 | locus YCL029C, strain bik1, stronger effect = lower value 0.957 | locus YCL061C, strain MRC1, stronger effect = lower value 0.984 | locus YCL069W, strain vba3, stronger effect = lower value 0.98 | locus YCR088W, strain abp1, stronger effect = lower value 0.972 | locus YDL005C, strain med2, stronger effect = lower value 0.964 | locus YDL035C, strain GPR1, stronger effect = lower value 0.86 | locus YDL040C, strain nat1, stronger effect = lower value 0.973 | locus YDL101C, strain DUN1, stronger effect = lower value 0.961 | locus YDL185W, strain tfp1, stronger effect = lower value 0.949 | locus YDL192W, strain arf1, stronger effect = lower value 0.935 | locus YDR001C, strain nth1, stronger effect = lower value 0.972 | locus YDR069C, strain doa4, stronger effect = lower value 0.967 | locus YDR101C, strain arx1, stronger effect = lower value 0.954 | locus YDR137W, strain rgp1, stronger effect = lower value 1.11 | locus YDR159W, strain sac3, stronger effect = lower value 0.885 | locus YDR195W, strain ref2 1.07 | locus YDR297W, strain sur2, stronger effect = lower value 0.975 | locus YDR318W, strain mcm21, stronger effect = lower value 0.929 | locus YDR334W, strain swr1, stronger effect = lower value 0.971 | locus YDR335W, strain msn5, stronger effect = lower value 0.988 | locus YDR388W, stronger effect = lower value 0.94 | locus YEL003W, strain gim4, stronger effect = lower value 0.994 | locus YEL037C, strain rad23, stronger effect = lower value 0.977 | locus YEL061C, strain CIN8 (second series), stronger effect = lower value 0.977 | locus YEL061C, strain CIN8, stronger effect = lower value 0.944 | locus YER015W, strain faa2, stronger effect = lower value 0.969 | locus YER016W, strain bim1, stronger effect = lower value 0.962 | locus YER110C, stronger effect = lower value 0.943 | locus YER111C, strain swi4, stronger effect = lower value 0.971 | locus YFR010W, strain ubp6, stronger effect = lower value 0.994 | locus YGL078C, strain dbp3, stronger effect = lower value 0.961 | locus YGL086W, strain mad1, stronger effect = lower value 0.934 | locus YGL167C, strain pmr1, stronger effect = lower value 0.951 | locus YGL173C, strain kem1, stronger effect = lower value 0.948 | locus YGL227W, strain vid30, stronger effect = lower value 0.992 | locus YGL240W, strain doc1, stronger effect = lower value 0.95 | locus YGL248W, strain PDE1, stronger effect = lower value 0.927 | locus YGL253W, strain hxk2, stronger effect = lower value 0.919 | locus YHR013C, strain ard1, stronger effect = lower value 0.997 | locus YHR027C, strain rpn1, stronger effect = lower value 0.996 | locus YHR030C, strain SLT2, stronger effect = lower value 0.944 and 1.02 | locus YHR079C, strain IRE1 (second series), stronger effect = lower value 0.956 | locus YHR079C, strain IRE1, stronger effect = lower value 1.02 | locus YHR094C, strain hxt1, stronger effect = lower value 0.956 | locus YHR129C, strain ARP1, stronger effect = lower value 0.944 | locus YHR142W, strain chs7, stronger effect = lower value 0.944 | locus YHR200W, strain rpn10, stronger effect = lower value 0.924 | locus YIL073C, strain SPO22, stronger effect = lower value 0.828 | locus YIL125W, strain kgd1, stronger effect = lower value 0.955 | locus YJL092W, strain hpr5, stronger effect = lower value 0.976 | locus YJL095W, strain BCK1 (second series), stronger effect = lower value 0.965 | locus YJL115W, strain asf1, stronger effect = lower value 0.984 | locus YJL129C, strain trk1, stronger effect = lower value 0.931 | locus YJL134W, strain LCB3, stronger effect = lower value 0.976 | locus YJL154C, strain vps35, stronger effect = lower value 0.98 | locus YJL164C, strain tpk1, stronger effect = lower value 0.978 | locus YJL166W, strain qcr8, stronger effect = lower value 0.989 | locus YJL168C, strain set2, stronger effect = lower value 0.96 | locus YJL187C, strain SWE1 (second series), stronger effect = lower value 0.935 | locus YJR066W, strain TOR1, stronger effect = lower value 0.956 | locus YKL009W, strain mrt4, stronger effect = lower value 0.909 | locus YKL068W, stronger effect = lower value 0.956 | locus YKL085W, strain MDH1 (second series), stronger effect = lower value 0.934 | locus YKL085W, strain MDH1, stronger effect = lower value 0.934 | locus YKL160W, strain elf1, stronger effect = lower value 0.964 | locus YKR026C, strain gcn3, stronger effect = lower value 0.977 | locus YKR091W, strain srl3, stronger effect = lower value 0.98 | locus YLL001W, strain dnm1, stronger effect = lower value 0.985 | locus YLL026W, stronger effect = lower value 0.992 | locus YLL041C, strain sdh2, stronger effect = lower value 0.986 | locus YLR027C, strain aat2, stronger effect = lower value 0.97 | locus YLR039C, strain RIC1, stronger effect = lower value 0.772 | locus YLR058C, strain SHM2, stronger effect = lower value 0.942 | locus YLR102C, strain apc9, stronger effect = lower value 0.956 | locus YLR113W, strain HOG1, stronger effect = lower value 0.951 | locus YLR221C, strain rsa3, stronger effect = lower value 0.972 | locus YLR258W, strain gsy2, stronger effect = lower value 0.958 | locus YLR262C, strain YPT6 (second series), stronger effect = lower value 1.04 | locus YLR262C, strain YPT6, stronger effect = lower value 0.754 | locus YLR268W, strain sec22, stronger effect = lower value 0.919 | locus YLR320W, strain mms22, stronger effect = lower value 0.881 | locus YLR342W, strain FKS1, stronger effect = lower value 0.926 | locus YLR357W, strain rsc2, stronger effect = lower value 1.02 | locus YLR370C, strain arc18, stronger effect = lower value 0.958 | locus YLR371W, strain rom2, stronger effect = lower value 0.966 | locus YLR384C, strain iki3, stronger effect = lower value 0.987 | locus YML016C, strain PPZ1, stronger effect = lower value 0.962 | locus YML120C, strain ndi1, stronger effect = lower value 0.979 | locus YML124C, strain tub3, stronger effect = lower value 0.938 | locus YMR058W, strain fet3, stronger effect = lower value 0.959 | locus YMR078C, strain ctf18, stronger effect = lower value 0.923 | locus YMR125W, strain sto1, stronger effect = lower value 0.986 | locus YMR129W, stronger effect = lower value 0.985 | locus YMR205C, strain PFK2, stronger effect = lower value 0.909 | locus YMR223W, strain ubp8, stronger effect = lower value 0.905 | locus YMR231W, strain pep5, stronger effect = lower value 0.988 | locus YMR307W, strain GAS1, stronger effect = lower value 0.744 | locus YNL067W, strain RPL9B, stronger effect = lower value 0.965 | locus YNL071W, strain lat1, stronger effect = lower value 0.923 | locus YNL153C, strain GIM3, stronger effect = lower value 0.962 | locus YNL183C, strain NPR1, stronger effect = lower value 0.961 | locus YNL209W, strain ssb2, stronger effect = lower value 0.979 | locus YNL233W, strain BNI4, stronger effect = lower value 0.871 | locus YNL248C, strain rpa49, stronger effect = lower value 0.945 | locus YNL250W, strain rad50, stronger effect = lower value 0.978 | locus YNL271C, strain bni1, stronger effect = lower value 0.938 | locus YNL322C, strain KRE1 (second series), stronger effect = lower value 0.951 | locus YNR049C, strain mso1, stronger effect = lower value 0.989 | locus YNR052C, strain pop2, stronger effect = lower value 0.986 | locus YOL012C, strain htz1 1.17 | locus YOR001W, strain rrp6, stronger effect = lower value 0.999 | locus YOR061W, strain CKA2, stronger effect = lower value 0.943 | locus YOR069W, strain VPS5, stronger effect = lower value 0.983 | locus YOR070C, strain gyp1, stronger effect = lower value 0.974 | locus YOR080W, strain dia2, stronger effect = lower value 0.987 | locus YOR083W, strain WHI5, stronger effect = lower value 0.9 | locus YOR106W, strain vam3, stronger effect = lower value 0.941 | locus YOR136W, strain idh2, stronger effect = lower value 0.965 | locus YOR231W, strain MKK1, stronger effect = lower value 0.983 | locus YOR265W, strain rbl2, stronger effect = lower value 0.98 | locus YOR290C, strain snf2, stronger effect = lower value 0.961 | locus YOR316C, strain cot1, stronger effect = lower value 0.947 | locus YPL051W, strain arl3, stronger effect = lower value 0.968 | locus YPL055C, strain LGE1, stronger effect = lower value 0.861 | locus YPL078C, strain atp4, stronger effect = lower value 0.903 | locus YPL106C, strain sse1, stronger effect = lower value 1.04 | locus YPL240C, strain hsp82, stronger effect = lower value 0.982 | locus YPL241C, strain CIN2, stronger effect = lower value 0.963 | locus YPL256C, strain CLN2, stronger effect = lower value 1.01 | locus YPR119W, strain clb2, stronger effect = lower value 0.948 | locus YPR141C, strain kar3, stronger effect = lower value 0.954 | locus YPR163C, strain tif3, stronger effect = lower value 0.916 | strain wtn01, stronger effect = lower value 0.949
active: locus YAL013W, strain DEP1, stronger effect = lower value 0.886 | locus YDL074C, strain BRE1, stronger effect = lower value 0.777 | locus YDL134C, strain PPH21, stronger effect = lower value 0.826 | locus YDR162C, strain NBP2, stronger effect = lower value 0.78 | locus YDR392W, strain spt3, stronger effect = lower value 0.56 | locus YDR502C, strain sam2, stronger effect = lower value 0.899 | locus YER155C, strain BEM2 (second series), stronger effect = lower value 0.835 | locus YER155C, strain BEM2, stronger effect = lower value 0.92 | locus YER167W, strain BCK2, stronger effect = lower value 0.829 | locus YGR135W, strain pre9, stronger effect = lower value 0.84 | locus YGR252W, strain gcn5, stronger effect = lower value 0.72 | locus YIL066C, strain RNR3, stronger effect = lower value 0.809 | locus YIR030C, strain dcg1, stronger effect = lower value 0.927 | locus YJR043C, strain POL32, stronger effect = lower value 0.797 | locus YKR001C, strain vps1, stronger effect = lower value 0.777 | locus YLR330W, strain CHS5, stronger effect = lower value 0.864 | locus YLR342W, strain FKS1 (second series), stronger effect = lower value 0.726 | locus YLR418C, strain cdc73, stronger effect = lower value 0.691 | locus YML032C, strain rad52, stronger effect = lower value 0.896 | locus YNL298W, strain CLA4, stronger effect = lower value 0.893 | locus YNL307C, strain MCK1, stronger effect = lower value 0.596 | locus YOL147C, strain pex11, stronger effect = lower value 0.93 | locus YOR144C, strain elg1, stronger effect = lower value 0.929 | locus YOR184W, strain ser1, stronger effect = lower value 0.759 | locus YOR270C, strain vph1, stronger effect = lower value 0.734 | locus YPR167C, strain met16, stronger effect = lower value 0.921
